Assay outcomes from PubChem.
APP transl inh = APP translation inhibition | SH-SY5Y APP 5'UTR-luciferase reporter, luminescence | inhibition, % at 2 µM | 0.82% of 190,000 active | AID 1285;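 active means inhibition above a set limit, derived from the sample mean plus 3 SD, cut at about 45% in these data; inconclusive means one replicate passes the limit while the other fails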
aSyn UTR inh = 5' untranslated region of α-synuclein, MLPCN primary screen | 0.82% of 300,000 active | alpha-synuclein 5'UTR reporter, inhibitor activity | inhibition, % (tested at 7.5 µM); in the data active means inhibition above about 60%; inconclusive means no clear call, values can overlap the other calls;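 further: H4 neuroglioblastoma cells stably carrying SNCA 5'UTR luciferase fusion; 0% = DMSO wells and 100% = positive control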
IEC-6 tox-1 = kills IEC-6 intestinal cells in KLF5 counter-screen. inhibition, % at 5 µM. 0.78% of 290,000 active. IEC-6 cytotoxicity, luminescence viability;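 further: 0% = plate median of test compound wells and 100% = cytotoxic reference compound wells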
BaF3 parental = counter-screen for JAK2V617F inhibitors: parental Ba/F3 viability inhibitors; CellTiter-Glo ATP luminescence; inhibition, % at 5.6 µM; 1.1% of 220,000 active; AID 1486;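 active means inhibition above a per-campaign cutoff, the mean inhibition of all tested compounds plus 3 SD, cut at about 27% in these data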;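 further: 0% = DMSO wells and 100% = JAK Inhibitor I control wells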
Ba/F3 V617F tox = lowers viability of Ba/F3 cells expressing EpoR and JAK2V617F; ATP luminescence; inhibition, % at 5.6 µM; 1.1% of 220,000 active; AID 1446;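 active means inhibition above the campaign mean plus 3 SD over all tested compounds, cut at about 24% in these data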;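 further: cytokine-independent growth of Ba/F3 cells driven by EpoR plus mutant JAK2; 0% = DMSO-treated cells and 100% = JAK inhibitor I control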
KLF5 inh = suppresses KLF5 promoter-driven expression | DLD-1 KLF5 promoter-luciferase reporter, luminescence | inhibition, % at 5 µM | 0.23% of 290,000 active | AID 1700;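 active means inhibition above a per-plate limit of that plate's mean compound inhibition plus 3 SD, cut at about 60% in these data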;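 further: 0% = DMSO wells and 100% = LY294002 at 200 µM; higher means less KLF5 promoter-driven luciferase light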
KLF5 inh confirm = confirmation of KLF5 inhibitors; shares compounds with KLF5 inh; DLD-1 KLF5 promoter firefly luciferase reporter, luminescence; AID 1834; inhibition, % at 4 µM; 79% of 610 active;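 active means inhibition above a set limit taken from the earlier primary screen, cut at about 63% in these data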;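 further: 0% = DMSO wells and 100% = LY294002 at 200 µM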
IEC-6 tox-2 = kills rat IEC-6 cells in KLF5 counter-screen. inhibition, % at 4 µM. IEC-6 rat intestinal cells, viability luminescence. shares compounds with KLF5 inh. 56% of 610 active; in the data active means inhibition above about 23%;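 further: cells exposed to compounds for 48 hours before viability read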
IEC-6 cytotox cf = IEC-6 cytotoxicity, confirmation assay; 63% of 1,900 active; shares compounds with IEC-6 tox-1; IEC-6 rat intestinal epithelial viability, luminescence; inhibition, % at 5 µM;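 further: 0% = vehicle and 100% = reference cytotoxic drug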
* hit, by the source's call; u = inconclusive; x = not tested or not shown. Rows were chosen to be rich in hits. Some 2.2% of all compounds tested hit in one or more screens of this group. Unless noted, no stated cut-off is given here; in the data, active means inhibition above about 22%; inactive means the rest.

SMILES	APP transl inh	aSyn UTR inh	IEC-6 tox-1	BaF3 parental	Ba/F3 V617F tox	KLF5 inh	KLF5 inh confirm	IEC-6 tox-2	IEC-6 cytotox cf
O=C(CCCn1c(=S)[nH]c2ccccc2c1=O)NCCSCc1ccccc1	-21.1	5.9	-2.1	3.8	-2.2	-29.1	x	x	x
Cc1ccc(C=Nc2ccccc2C(N)=O)s1	15.9	-36.4	80.6*	66.7*	66.1*	62.7*	60.3	31.9*	x
COc1cc(OC)cc(N(C(=O)CNC(=O)c2ccco2)C(C(=O)NCC2CCCO2)c2ccccc2)c1 (stereo not drawn)	x	18.1	-5.1	x	x	65.4*	5.6	8.2	x
COc1cc(NC(=O)CSc2nnc(-c3cc(C)on3)o2)cc(OC)c1	x	-14.3	-12.4	x	x	-2.1	x	x	x
COc1cccc(NC(=O)c2nc(SC)ncc2Cl)c1	x	-20.1	9.9	x	x	-12.2	x	x	x
Cn1cc(CN2CCN(c3ccc(Cl)cn3)CC2)c(-c2ccccc2F)n1	7.4	4.7	-2.4	-0.6	-0.6	-23.8	x	x	x
COc1ccc(CCNC(=O)c2ccc(C)s2)cc1OC	1.6	-28.1	-6.2	8.4	1.6	-41.5	x	x	x
CC1CCCC(NC(=O)CNCc2ccccc2F)C1C (stereo not drawn)	-2.7	8.4	1.3	9.8	1.9	-14.7	x	x	x
CCCC(=O)NC(c1ccc(C(C)C)cc1)c1ccc2cccnc2c1O (stereo not drawn)	x	83.1*	24.3*	x	x	69.4*	84.4*	71.4*	72.6*
COc1ccc(N(CC(=O)Nc2ccc(OC)cc2OC)S(=O)(=O)c2ccccc2)cc1	-21.2	-9.3	3.6	2.1	-5.9	-10.5	x	x	x
CC(=O)NC(c1ccccc1)c1cc(Cl)c2cccnc2c1O (stereo not drawn)	x	42.2	83.1*	x	x	89.3*	73.7*	87.2*	72.5*
COc1ccc(-c2ncncc2-c2csc(C)n2)c(O)c1OC	-0.4	-4.2	-2.1	2.8	-1.9	-19.1	x	x	x
Cc1nc(N)nc(N)c1/C=C/C(C)(C)c1ccc(Cl)cc1	69.9*	124.8*	85.6*	103.1*	98.4*	82.8*	84.4*	76.2*	76.7*
O=C(Nc1nc(-c2ccccn2)cs1)c1ccccc1-n1cnnn1	x	98.3*	90.2*	62.6*	66.5*	71.1*	75.7*	58.6*	69.9*
O=C(c1cc(-c2ccncc2)nc2c(Cl)cccc12)N1CCN(c2ccccc2F)CC1	x	99.1*	66.6*	x	x	65.8*	64.7*	46.9*	54.4*
CCCCCCCCCn1c2c(c(=N)c3c1CCC3)CCCC2	1.7	90.1*	63.9*	92.7*	101.8*	75.6*	114.2*	41.6*	55.3*
Nn1c(SCC(=O)Nc2ccccc2C(F)(F)F)nncc1=O	x	30.6	-5.6	x	x	-19.7	x	x	x
O=C(Sc1cccc2cccnc12)c1ccccc1Br	x	-241.6	102.0*	x	x	62.2*	16.9	100.0*	98.8*
Cc1ccccc1CN1C(=O)c2ccccc2S1(=O)=O	x	-17.8	-0.8	x	x	-16.2	x	x	x
Nc1ncnc(Nc2c(F)cccc2F)n1	x	-12.5	6.3	-0.3	-3.8	-4.4	x	x	x
COc1ccc(C(NC(=O)C(C)C)c2ccc3cccnc3c2O)cc1 (stereo not drawn)	x	79.2*	22.3*	53.8*	74.1*	85.1*	87.4*	52.0*	65.9*
CCN(CC)CCNC(=O)c1ccc2c(c1NCCO)C(=O)c1ccccc1C2=O	x	95.6*	99.9*	101.6*	95.7*	106.7*	89.4*	101.8*	101.9*
O=C(N/N=C\c1c(O)ccc2ccccc12)c1cncc(Br)c1	x	62.5*	95.3*	x	x	69.6*	85.5*	56.0*	65.2*
CN(CC(=O)Nc1ccc(Cl)c(C(F)(F)F)c1)C(=O)CCN1C(=O)C2CCCCC2C1=O (stereo not drawn)	x	16.6	x	x	x	x	x	x	x
C(=N\NCc1ccccc1)/c1ccc2ncccc2c1	x	-9.9	3.7	-2.9	-2.7	-131.3	x	x	x
